Assay results: PubChem BioAssay AID1159580 (chemical genetic matrix, 2015)
Screen size: about 5,500 compounds; about 2,000 (36%) were called active. About 18% were inconclusive and are not listed. No stated cut-off is given here; in the data, active means normalized growth mostly below about 0.91 (no sharp cut-off); inconclusive means no clear call, values can overlap the other calls; inactive means mostly above about 0.92. This is one part of the list.

Test: chemical genetic growth profiling, strain panel (AID 1159580);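 further: tested at 20 µM; growth read once vehicle control cultures reached saturation at 30 °C; 1 = growth at the plate median or of vehicle wells; lower values mean less growth of the strain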
Settings: growth OD

Measured: normalized growth

CC[C@H](CCC(C)[C@H]1CCC2C3CCC4C[C@@H](O)CC[C@]4(C)C3CC[C@@]21C)C(C)C (stereo partly drawn)
inactive: S. cerevisiae deletion strains, locus YKL009W, strain mrt4, active compounds read low 1.02 | S. cerevisiae deletion strains, locus YKL068W, active compounds read low 1.01 | S. cerevisiae deletion strains, locus YKL085W, strain MDH1 (second series), active compounds read low 1.01 | S. cerevisiae deletion strains, locus YKL085W, strain MDH1, active compounds read low 1.01 | S. cerevisiae deletion strains, locus YKL160W, strain elf1, active compounds read low 1.02 | S. cerevisiae deletion strains, locus YKR001C, strain vps1, active compounds read low 1.04 | S. cerevisiae deletion strains, locus YKR026C, strain gcn3, active compounds read low 0.988 | S. cerevisiae deletion strains, locus YKR091W, strain srl3, active compounds read low 0.992 | S. cerevisiae deletion strains, locus YLL001W, strain dnm1, active compounds read low 1.01 | S. cerevisiae deletion strains, locus YLL026W, active compounds read low 0.991 | S. cerevisiae deletion strains, locus YLL041C, strain sdh2, active compounds read low 0.969 | S. cerevisiae deletion strains, locus YLR027C, strain aat2, active compounds read low 0.987 | S. cerevisiae deletion strains, locus YLR039C, strain RIC1, active compounds read low 0.995 | S. cerevisiae deletion strains, locus YLR058C, strain SHM2, active compounds read low 1.01 | S. cerevisiae deletion strains, locus YLR102C, strain apc9, active compounds read low 1.01 | S. cerevisiae deletion strains, locus YLR113W, strain HOG1, active compounds read low 0.991 | S. cerevisiae deletion strains, locus YLR221C, strain rsa3, active compounds read low 1.03 | S. cerevisiae deletion strains, locus YLR258W, strain gsy2, active compounds read low 0.988 | S. cerevisiae deletion strains, locus YLR262C, strain YPT6 (second series), active compounds read low 0.97 | S. cerevisiae deletion strains, locus YLR262C, strain YPT6, active compounds read low 1.02 | S. cerevisiae deletion strains, locus YLR268W, strain sec22, active compounds read low 1.02 | S. cerevisiae deletion strains, locus YLR320W, strain mms22, active compounds read low 1.02 | S. cerevisiae deletion strains, locus YLR330W, strain CHS5, active compounds read low 1.01 | S. cerevisiae deletion strains, locus YLR342W, strain FKS1 (second series), active compounds read low 1.01 | S. cerevisiae deletion strains, locus YLR342W, strain FKS1, active compounds read low 0.978 | S. cerevisiae deletion strains, locus YLR357W, strain rsc2, active compounds read low 0.98 | S. cerevisiae deletion strains, locus YLR370C, strain arc18, active compounds read low 0.98 | S. cerevisiae deletion strains, locus YLR371W, strain rom2, active compounds read low 1.01 | S. cerevisiae deletion strains, locus YLR384C, strain iki3, active compounds read low 0.986 | S. cerevisiae deletion strains, locus YLR418C, strain cdc73, active compounds read low 1 | S. cerevisiae deletion strains, locus YML016C, strain PPZ1, active compounds read low 1.01 | S. cerevisiae deletion strains, locus YML032C, strain rad52, active compounds read low 1.01 | S. cerevisiae deletion strains, locus YML120C, strain ndi1, active compounds read low 0.989 | S. cerevisiae deletion strains, locus YML124C, strain tub3, active compounds read low 1.01 | S. cerevisiae deletion strains, locus YMR058W, strain fet3, active compounds read low 0.967 | S. cerevisiae deletion strains, locus YMR078C, strain ctf18, active compounds read low 1.01 | S. cerevisiae deletion strains, locus YMR125W, strain sto1, active compounds read low 0.969 | S. cerevisiae deletion strains, locus YMR129W, active compounds read low 0.982 | S. cerevisiae deletion strains, locus YMR205C, strain PFK2, active compounds read low 1.01 | S. cerevisiae deletion strains, locus YMR223W, strain ubp8, active compounds read low 0.988 | S. cerevisiae deletion strains, locus YMR231W, strain pep5, active compounds read low 0.975 | S. cerevisiae deletion strains, locus YMR263W, strain SAP30, active compounds read low 1.01 | S. cerevisiae deletion strains, locus YMR307W, strain GAS1, active compounds read low 0.973 | S. cerevisiae deletion strains, locus YNL067W, strain RPL9B, active compounds read low 1 | S. cerevisiae deletion strains, locus YNL071W, strain lat1, active compounds read low 0.974 | S. cerevisiae deletion strains, locus YNL153C, strain GIM3, active compounds read low 1 | S. cerevisiae deletion strains, locus YNL183C, strain NPR1, active compounds read low 0.974 | S. cerevisiae deletion strains, locus YNL209W, strain ssb2, active compounds read low 1 | S. cerevisiae deletion strains, locus YNL233W, strain BNI4, active compounds read low 1 | S. cerevisiae deletion strains, locus YNL248C, strain rpa49, active compounds read low 0.975 | S. cerevisiae deletion strains, locus YNL250W, strain rad50, active compounds read low 1 | S. cerevisiae deletion strains, locus YNL271C, strain bni1, active compounds read low 1.01 | S. cerevisiae deletion strains, locus YNL298W, strain CLA4, active compounds read low 1.02 | S. cerevisiae deletion strains, locus YNL307C, strain MCK1, active compounds read low 1.01 | S. cerevisiae deletion strains, locus YNL322C, strain KRE1 (second series), active compounds read low 0.982 | S. cerevisiae deletion strains, locus YNL322C, strain KRE1, active compounds read low 1 | S. cerevisiae deletion strains, locus YNR049C, strain mso1, active compounds read low 0.984 | S. cerevisiae deletion strains, locus YNR052C, strain pop2, active compounds read low 1.02 | S. cerevisiae deletion strains, locus YOL012C, strain htz1 0.67 | S. cerevisiae deletion strains, locus YOL147C, strain pex11, active compounds read low 1 | S. cerevisiae deletion strains, locus YOR001W, strain rrp6, active compounds read low 0.949 | S. cerevisiae deletion strains, locus YOR061W, strain CKA2, active compounds read low 1.02 | S. cerevisiae deletion strains, locus YOR069W, strain VPS5, active compounds read low 1.01 | S. cerevisiae deletion strains, locus YOR070C, strain gyp1, active compounds read low 1.02 | S. cerevisiae deletion strains, locus YOR080W, strain dia2, active compounds read low 0.988 | S. cerevisiae deletion strains, locus YOR083W, strain WHI5, active compounds read low 1.03 | S. cerevisiae deletion strains, locus YOR106W, strain vam3, active compounds read low 0.998 | S. cerevisiae deletion strains, locus YOR136W, strain idh2, active compounds read low 1.01 | S. cerevisiae deletion strains, locus YOR144C, strain elg1, active compounds read low 1.01 | S. cerevisiae deletion strains, locus YOR184W, strain ser1, active compounds read low 1.02 | S. cerevisiae deletion strains, locus YOR231W, strain MKK1, active compounds read low 1.01 | S. cerevisiae deletion strains, locus YOR265W, strain rbl2, active compounds read low 1.02 | S. cerevisiae deletion strains, locus YOR270C, strain vph1, active compounds read low 0.979 | S. cerevisiae deletion strains, locus YOR290C, strain snf2, active compounds read low 0.995 | S. cerevisiae deletion strains, locus YOR316C, strain cot1, active compounds read low 1.01 | S. cerevisiae deletion strains, locus YPL051W, strain arl3, active compounds read low 0.995 | S. cerevisiae deletion strains, locus YPL055C, strain LGE1, active compounds read low 1 | S. cerevisiae deletion strains, locus YPL078C, strain atp4, active compounds read low 0.989 | S. cerevisiae deletion strains, locus YPL106C, strain sse1, active compounds read low 0.994 | S. cerevisiae deletion strains, locus YPL240C, strain hsp82, active compounds read low 0.987 | S. cerevisiae deletion strains, locus YPL241C, strain CIN2, active compounds read low 1 | S. cerevisiae deletion strains, locus YPL256C, strain CLN2, active compounds read low 1.02 | S. cerevisiae deletion strains, locus YPR119W, strain clb2, active compounds read low 1.01 | S. cerevisiae deletion strains, locus YPR141C, strain kar3, active compounds read low 1.01 | S. cerevisiae deletion strains, locus YPR163C, strain tif3, active compounds read low 1.01 | S. cerevisiae deletion strains, locus YPR167C, strain met16, active compounds read low 1 | S. cerevisiae deletion strains, strain wtn01, active compounds read low 1.02 | S. cerevisiae strains, strain wild type, active compounds read low 1.01
